Laboratory results: PubChem BioAssay (NCATS)
Records with an inconclusive call do not appear. The source made the active and inactive calls. Calls follow the shape of the full dose curve.

Target: Estrogen receptor (Homo sapiens) (UniProt P03372)
Test: qHTS assay for small molecule agonists of estrogen receptor alpha signaling (AID 588514); also: nearly all actives have a fitted effect of over 70% in size;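 as to activation: 0% = vehicle only and 100% = reference agonist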
Conditions: ER-alpha-UAS-bla HEK293, beta-lactamase ratio, 18 h; series mostly up to 76.8 µM; activation: at the top concentration
Description: NIH Chemical Genomics Center [NCGC]
U.S. Environmental Protection Agency [EPA]
National Institutes of Environmental Health Sciences [NIEHS]
National Toxicology Program [NTP]
Estrogen receptor alpha (ER-alpha) is an important member of nuclear hormone receptors. ER-alpha plays important role in breast cancer as well as in other women's health issues. The majority of breast cancers is estrogen receptor (ER) positive and depends on estrogen for growth. There is also growing concern for some of environmental chemicals which may contribute the increasing the incidence of breast cancer. Therefore, it is important to understand the effect of environmental chemicals in ER-alpha signaling pathway.
NCGC Assay Protocol Summary
Using a beta-lactamase reporter-gene under control of the ER response element, a cell-based assay [ER-alpha-UAS-bla GripTiteTM cell-Based Assay from Invitrogen] was used to measure ER-alpha signaling pathway in agonist mode. ER-alpha-UAS-bla-GripTite HEK 293 cells were used with assay medium containing 2% charcoal/dextran treated FBS, 0.1 mM NEAA and 1 mM sodium pyruvate. Cells were cultured in this assay medium overnight in the flasks before the assay. The assay was performed in clear bottom black Greiner 1536-well plates. 17-beta-estradiol was used as a positive control in the screen. Library compounds were measured for their ability to either stimulate the reporter gene activity. Compounds were screened in a titration series in 1536-well format. […] Data was normalized relative to 17-beta-estradiol control (20 nM, 100%), and DMSO only wells (basal, 0%). Concentration-response titration points for each compound were fitted to the Hill equation yielding concentrations of half-maximal stimulation (EC50) and maximal response (efficacy) values.
qHTS protocol for ER-alpha beta-lactamase assay in agonist mode
[Step] [Parameter] [Value] [Description]
1. Reagent; 6 uL; 5000 cells/well
2. Incubation; 37 C for 4 hrs
4. Controls (17-beta-estradiol); 23 nL
- Dose response, start 1uM, 1:3 dilutions with duplicates
- Two columns with 20 and 0.5 nM (final) concentration.
5. Incubation; 37 C for 18 hrs
6. Detection reagent; 1 uL of CCF4-dye
7. Incubation; RT for 2 hrs
8. Detection; Fluorescence; Envision plate reader or Acumen plate reader

Estrogen receptor (Homo sapiens), sequence (P03372 whole entry, looked up): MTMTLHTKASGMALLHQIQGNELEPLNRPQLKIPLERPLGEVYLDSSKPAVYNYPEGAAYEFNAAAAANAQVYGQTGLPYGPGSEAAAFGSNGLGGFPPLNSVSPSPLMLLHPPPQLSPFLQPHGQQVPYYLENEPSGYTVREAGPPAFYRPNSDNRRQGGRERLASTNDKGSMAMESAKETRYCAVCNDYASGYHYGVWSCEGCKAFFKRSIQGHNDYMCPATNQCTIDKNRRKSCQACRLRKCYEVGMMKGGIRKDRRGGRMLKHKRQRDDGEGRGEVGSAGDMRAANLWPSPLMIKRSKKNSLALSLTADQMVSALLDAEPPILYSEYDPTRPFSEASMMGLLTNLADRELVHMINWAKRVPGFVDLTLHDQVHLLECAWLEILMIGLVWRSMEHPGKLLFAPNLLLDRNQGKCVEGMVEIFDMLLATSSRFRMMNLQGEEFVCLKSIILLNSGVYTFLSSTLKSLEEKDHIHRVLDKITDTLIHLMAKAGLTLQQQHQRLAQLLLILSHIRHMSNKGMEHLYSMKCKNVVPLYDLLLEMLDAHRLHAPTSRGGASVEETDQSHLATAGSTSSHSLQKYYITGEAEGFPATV

Structure (SMILES) | activation | Potency
COCC(C)N(C(=O)CCl)c1c(C)csc1C (stereo not drawn) | -6.61% (inactive) | 
O=C/C=C/c1ccccc1 | 5.26% (inactive) | 
C[C@H]1CCC[C@H](O)CCCCCc2cc(O)cc(O)c2C(=O)O1 |  | 141 nM (active)
O=C(O)c1cc[c]([Hg][Cl])cc1 | -7.78% (inactive) | 
CC(C)Nc1ccc(Nc2ccccc2)cc1 | 3.26% (inactive) | 
ClCC1CO1 (stereo not drawn) | -3.96% (inactive) | 
[Cl-].[Cl-].[Hg+2] | -8.93% (inactive) | 
O=[N+]([O-])C(Br)(CO)CO | -0.43% (inactive) | 
O=[N+]([O-])c1ccc(F)c([N+](=O)[O-])c1 | -11.4% (inactive) | 
ClC(Cl)(Cl)Cl |  | inactive
C[C@H]1CC[C@@H]2[C@@H](C)[C@H]3[C@H](C[C@H]4[C@@H]5CC=C6CC(O[C@@H]7O[C@H](CO)[C@H](O)[C@H](O[C@@H]8O[C@H](CO)[C@@H](O)[C@H](O)[C@H]8O)[C@H]7O[C@H]7O[C@@H](C)[C@H](O)[C@@H](O)[C@H]7O)CC[C@]6(C)[C@H]5CC[C@]34C)N2C1 (stereo partly drawn) | 18.3% (inactive) | 
CCOC(=O)c1ccccc1C(=O)OCC |  | inactive
NNC(N)=O | -1.5% (inactive) | 
N#CN | -0.584% (inactive) | 
C=CCN=C=S | 1.34% (inactive) | 
O=[N+]([O-])c1ccccc1 |  | inactive
O=C1CCO1 | 2.6% (inactive) | 
[O]=[Cd] | 0.66% (inactive) | 
CCOP(=O)(OCC)O/C(=C/Cl)c1ccc(Cl)cc1Cl |  | inactive
S=C=S | -1.46% (inactive) | 
ClC=C(Cl)Cl |  | inactive
[O]=[Cr](=[O])([OH])[O][Cr](=[O])(=[O])[OH] |  | inactive
O=CC=O | -11.5% (inactive) | 
